The text below walks through data of publication PMC7862700, “An all-to-all approach to the identification of sequence-specific readers for epigenetic DNA modifications on cytosine”.

Common to all, as to test: DAPPL (digital affinity profiling via proximity ligation, sequencing); 10 mM Tris-HCl pH 7.5, 50 mM NaCl, 1 mM DTT, 4% glycerol, room temperature, 30 min; GST-TFs on glutathione beads, 16-mer random dsDNA library, 0.1% formaldehyde crosslink after washing; high values mean tight binding
One assay addresses T1, FEV (Homo sapiens, UniProt Q99581 1-238).
T1 sequence: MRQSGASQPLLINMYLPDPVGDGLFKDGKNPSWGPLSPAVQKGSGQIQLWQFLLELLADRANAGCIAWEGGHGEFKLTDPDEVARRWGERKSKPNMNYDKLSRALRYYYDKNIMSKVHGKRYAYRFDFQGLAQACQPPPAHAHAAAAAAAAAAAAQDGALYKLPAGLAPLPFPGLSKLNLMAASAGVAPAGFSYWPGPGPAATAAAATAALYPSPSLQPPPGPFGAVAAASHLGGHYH
To be noted: protein: recombinant; tags: N-terminal GST; dsDNA, one strand shown. The procedure, abridged: (§1)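 Binding signal is each hexamer's read frequency for a factor divided by its frequency in the tag-only sample. The factors were GST-fused human transcription factors from yeast, captured on glutathione beads, DNA-barcoded and pooled with that sample. Pools were incubated with 200 nmole of a random double-stranded 16-mer DNA library in Tris/NaCl/DTT/glycerol buffer at room temperature for 30 min, then washed, crosslinked with 0.1% formaldehyde, proximity-ligated with BsaI/T4 ligase (1 h, 37 °C), PCR-amplified and sequenced on an Illumina NextSeq500.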

The target of the next assay is ETV5 (Homo sapiens, UniProt P41161 1-510). Conditions: protein: recombinant; tags: N-terminal GST; dsDNA, one strand shown. The procedure, abridged: as §1
The target of a further assay is HSF1 (Homo sapiens, UniProt Q00613 1-529). To be noted: protein: recombinant; tags: N-terminal GST; chain copies: 3; dsDNA, one strand shown. The procedure, abridged:
as §1

Another assay concerns the target T2, SPIC (Homo sapiens, UniProt Q8N5J4 1-248).
T2 sequence: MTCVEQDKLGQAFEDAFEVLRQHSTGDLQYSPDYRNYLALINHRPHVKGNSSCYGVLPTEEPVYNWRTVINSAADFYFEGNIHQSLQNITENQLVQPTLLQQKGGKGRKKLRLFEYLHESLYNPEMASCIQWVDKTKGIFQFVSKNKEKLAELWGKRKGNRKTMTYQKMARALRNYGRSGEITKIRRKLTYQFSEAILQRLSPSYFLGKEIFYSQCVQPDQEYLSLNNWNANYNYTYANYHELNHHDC
To be noted: protein: recombinant; tags: N-terminal GST; dsDNA, one strand shown. The procedure, abridged:
as §1

Another assay concerns the target ELF4 (Homo sapiens, UniProt Q99607 1-663). To be noted: protein: recombinant; tags: N-terminal GST; dsDNA, one strand shown. The procedure, abridged:
as §1

Another assay has as its target T3, ELK4 (Homo sapiens, UniProt P28324-2 1-405).
T3 sequence: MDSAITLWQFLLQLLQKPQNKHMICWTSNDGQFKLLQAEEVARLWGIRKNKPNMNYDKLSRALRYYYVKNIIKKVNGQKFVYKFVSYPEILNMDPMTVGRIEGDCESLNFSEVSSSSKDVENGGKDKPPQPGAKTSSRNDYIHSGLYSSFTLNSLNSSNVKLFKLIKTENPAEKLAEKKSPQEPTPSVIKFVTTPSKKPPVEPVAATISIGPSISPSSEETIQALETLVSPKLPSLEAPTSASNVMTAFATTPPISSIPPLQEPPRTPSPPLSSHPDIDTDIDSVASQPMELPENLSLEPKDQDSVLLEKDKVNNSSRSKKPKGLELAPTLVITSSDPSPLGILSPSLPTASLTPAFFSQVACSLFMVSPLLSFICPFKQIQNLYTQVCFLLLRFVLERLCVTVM
To be noted: protein: recombinant; tags: N-terminal GST; dsDNA, one strand shown. The procedure, abridged:
as §1

The target of another assay is T4, ETV2 (Homo sapiens, UniProt O00321 1-342).
T4 sequence: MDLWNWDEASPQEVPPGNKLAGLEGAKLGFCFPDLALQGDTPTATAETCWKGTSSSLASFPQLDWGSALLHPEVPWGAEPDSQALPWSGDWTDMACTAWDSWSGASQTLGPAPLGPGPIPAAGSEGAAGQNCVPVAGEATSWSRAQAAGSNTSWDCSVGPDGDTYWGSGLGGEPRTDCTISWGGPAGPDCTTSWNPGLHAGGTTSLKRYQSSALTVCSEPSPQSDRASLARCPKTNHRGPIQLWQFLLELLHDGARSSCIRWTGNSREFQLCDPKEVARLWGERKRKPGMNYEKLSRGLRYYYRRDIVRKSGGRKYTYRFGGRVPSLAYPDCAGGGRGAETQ
To be noted: protein: recombinant; tags: N-terminal GST; dsDNA, one strand shown. The procedure, abridged:
as §1

The target of another assay is T5, ELF3 (Homo sapiens, UniProt P78545 1-371).
T5 sequence: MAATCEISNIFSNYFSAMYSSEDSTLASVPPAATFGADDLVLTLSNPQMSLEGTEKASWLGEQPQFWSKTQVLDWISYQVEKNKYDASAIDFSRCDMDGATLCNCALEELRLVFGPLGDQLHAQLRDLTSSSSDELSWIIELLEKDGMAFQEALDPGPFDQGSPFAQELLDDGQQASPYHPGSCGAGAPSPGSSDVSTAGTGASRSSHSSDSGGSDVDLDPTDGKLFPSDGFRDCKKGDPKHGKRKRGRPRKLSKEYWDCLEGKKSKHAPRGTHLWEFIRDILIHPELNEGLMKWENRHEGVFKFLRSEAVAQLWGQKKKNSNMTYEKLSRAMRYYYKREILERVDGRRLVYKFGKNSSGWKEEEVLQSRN
To be noted: protein: recombinant; tags: N-terminal GST; dsDNA, one strand shown. The procedure, abridged:
as §1

In a further assay the target is CRX (Homo sapiens, UniProt O43186 1-299). Conditions: protein: recombinant; tags: N-terminal GST; dsDNA, one strand shown. Put shortly:
as §1

The target in a further assay is ETV1 (Homo sapiens, UniProt P50549 1-477). Conditions: protein: recombinant; tags: N-terminal GST; dsDNA, one strand shown. The procedure, abridged:
as §1

A further assay has as its target T6, ERF (Homo sapiens, UniProt P50548 1-548).
T6 sequence: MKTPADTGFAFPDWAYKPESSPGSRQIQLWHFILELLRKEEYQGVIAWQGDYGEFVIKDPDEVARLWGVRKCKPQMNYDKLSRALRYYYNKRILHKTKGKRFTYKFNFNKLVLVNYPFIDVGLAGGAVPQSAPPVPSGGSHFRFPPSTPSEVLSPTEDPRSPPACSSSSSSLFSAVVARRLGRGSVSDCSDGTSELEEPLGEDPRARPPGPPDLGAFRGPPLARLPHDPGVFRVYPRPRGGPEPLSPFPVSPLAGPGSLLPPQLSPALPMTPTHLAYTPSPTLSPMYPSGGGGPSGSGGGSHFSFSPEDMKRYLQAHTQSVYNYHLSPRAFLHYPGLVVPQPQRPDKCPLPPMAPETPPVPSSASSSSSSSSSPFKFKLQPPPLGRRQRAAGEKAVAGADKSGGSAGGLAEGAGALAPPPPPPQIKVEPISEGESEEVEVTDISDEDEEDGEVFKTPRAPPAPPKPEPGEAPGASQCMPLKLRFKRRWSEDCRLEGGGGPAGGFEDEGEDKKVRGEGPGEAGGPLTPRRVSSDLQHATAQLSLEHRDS
To be noted: protein: recombinant; tags: N-terminal GST; dsDNA, one strand shown. The procedure, abridged: as §1

The next assay has as its target T7, ETV3L (Homo sapiens, UniProt Q6ZN32 1-361).
T7 sequence: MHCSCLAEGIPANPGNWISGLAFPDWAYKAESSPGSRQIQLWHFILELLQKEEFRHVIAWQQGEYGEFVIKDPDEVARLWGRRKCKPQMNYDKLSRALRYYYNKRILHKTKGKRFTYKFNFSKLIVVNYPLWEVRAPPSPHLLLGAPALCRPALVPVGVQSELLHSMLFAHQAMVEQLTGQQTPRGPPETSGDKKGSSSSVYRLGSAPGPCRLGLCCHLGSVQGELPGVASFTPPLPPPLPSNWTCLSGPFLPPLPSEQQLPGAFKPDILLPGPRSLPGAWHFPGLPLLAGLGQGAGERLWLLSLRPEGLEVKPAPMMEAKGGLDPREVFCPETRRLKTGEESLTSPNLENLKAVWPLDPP
To be noted: protein: recombinant; tags: N-terminal GST; dsDNA, one strand shown. Put shortly:
as §1

A further assay has as its target T8, ETS2 (Homo sapiens, UniProt P15036 1-469).
T8 sequence: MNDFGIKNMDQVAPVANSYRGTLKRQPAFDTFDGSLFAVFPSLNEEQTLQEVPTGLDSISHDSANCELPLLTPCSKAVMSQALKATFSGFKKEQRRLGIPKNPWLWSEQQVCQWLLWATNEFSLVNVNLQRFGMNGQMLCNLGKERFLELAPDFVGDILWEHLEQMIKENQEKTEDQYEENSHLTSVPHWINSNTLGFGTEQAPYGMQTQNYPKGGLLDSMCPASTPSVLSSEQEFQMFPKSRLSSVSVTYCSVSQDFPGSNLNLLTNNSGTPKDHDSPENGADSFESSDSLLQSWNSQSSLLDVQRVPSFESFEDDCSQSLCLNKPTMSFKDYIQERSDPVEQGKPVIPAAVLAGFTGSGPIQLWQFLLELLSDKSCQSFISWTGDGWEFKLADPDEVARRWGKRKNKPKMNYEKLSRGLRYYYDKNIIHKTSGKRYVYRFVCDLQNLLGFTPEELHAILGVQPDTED
Conditions: protein: recombinant; tags: N-terminal GST; dsDNA, one strand shown. Put shortly: as §1

In another assay the target is T9, SPDEF (Homo sapiens, UniProt O95238 1-335).
T9 sequence: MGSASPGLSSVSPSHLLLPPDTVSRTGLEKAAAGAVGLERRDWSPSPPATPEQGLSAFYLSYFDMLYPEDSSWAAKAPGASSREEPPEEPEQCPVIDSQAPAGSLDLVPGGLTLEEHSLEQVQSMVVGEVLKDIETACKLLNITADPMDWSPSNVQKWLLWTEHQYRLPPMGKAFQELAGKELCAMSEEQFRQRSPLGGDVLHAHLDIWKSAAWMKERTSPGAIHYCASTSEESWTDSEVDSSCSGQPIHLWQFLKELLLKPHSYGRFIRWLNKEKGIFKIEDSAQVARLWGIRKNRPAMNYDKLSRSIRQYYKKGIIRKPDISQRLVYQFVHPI
Conditions: protein: recombinant; tags: N-terminal GST; dsDNA, one strand shown. The procedure, abridged: as §1

For a further assay, the target named is T10, ETV7 (Homo sapiens, UniProt Q9Y603 1-341).
T10 sequence: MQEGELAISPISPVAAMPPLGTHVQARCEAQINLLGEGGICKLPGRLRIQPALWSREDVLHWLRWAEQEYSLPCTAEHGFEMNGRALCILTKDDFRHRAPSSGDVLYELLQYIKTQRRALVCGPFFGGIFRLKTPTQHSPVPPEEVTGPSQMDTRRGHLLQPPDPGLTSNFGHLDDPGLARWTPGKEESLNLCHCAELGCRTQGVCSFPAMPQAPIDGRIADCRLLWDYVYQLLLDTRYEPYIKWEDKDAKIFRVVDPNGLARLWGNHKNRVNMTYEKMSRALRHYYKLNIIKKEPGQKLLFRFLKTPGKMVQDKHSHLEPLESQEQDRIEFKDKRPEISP
To be noted: protein: recombinant; tags: N-terminal GST; dsDNA, one strand shown. The procedure, abridged: as §1

The target in the next assay is T11, ELF5 (Homo sapiens, UniProt Q9UKW6-2 1-255).
T11 sequence: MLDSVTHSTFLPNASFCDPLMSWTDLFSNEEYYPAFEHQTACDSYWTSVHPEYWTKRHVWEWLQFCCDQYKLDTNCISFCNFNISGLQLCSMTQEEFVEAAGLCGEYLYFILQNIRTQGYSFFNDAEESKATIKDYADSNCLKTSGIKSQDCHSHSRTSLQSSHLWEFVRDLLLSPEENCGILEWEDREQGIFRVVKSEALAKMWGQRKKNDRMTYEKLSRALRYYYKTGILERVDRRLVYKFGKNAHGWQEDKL
To be noted: protein: recombinant; tags: N-terminal GST; dsDNA, one strand shown. Put shortly:
as §1

A further assay concerns the target T12, ETV3 (Homo sapiens, UniProt P41162-2 1-143).
T12 sequence: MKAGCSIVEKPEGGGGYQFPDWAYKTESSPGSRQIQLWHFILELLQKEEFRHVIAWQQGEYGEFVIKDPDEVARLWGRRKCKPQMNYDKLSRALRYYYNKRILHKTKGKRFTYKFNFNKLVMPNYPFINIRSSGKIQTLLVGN
Conditions: protein: recombinant; tags: N-terminal GST; dsDNA, one strand shown. Put shortly: as §1

Another assay deals with ETV6 (Homo sapiens, UniProt P41212 1-452). Conditions: protein: recombinant; tags: N-terminal GST; dsDNA, one strand shown. Put shortly:
as §1

Chain of HSF1 (Q00613 whole entry): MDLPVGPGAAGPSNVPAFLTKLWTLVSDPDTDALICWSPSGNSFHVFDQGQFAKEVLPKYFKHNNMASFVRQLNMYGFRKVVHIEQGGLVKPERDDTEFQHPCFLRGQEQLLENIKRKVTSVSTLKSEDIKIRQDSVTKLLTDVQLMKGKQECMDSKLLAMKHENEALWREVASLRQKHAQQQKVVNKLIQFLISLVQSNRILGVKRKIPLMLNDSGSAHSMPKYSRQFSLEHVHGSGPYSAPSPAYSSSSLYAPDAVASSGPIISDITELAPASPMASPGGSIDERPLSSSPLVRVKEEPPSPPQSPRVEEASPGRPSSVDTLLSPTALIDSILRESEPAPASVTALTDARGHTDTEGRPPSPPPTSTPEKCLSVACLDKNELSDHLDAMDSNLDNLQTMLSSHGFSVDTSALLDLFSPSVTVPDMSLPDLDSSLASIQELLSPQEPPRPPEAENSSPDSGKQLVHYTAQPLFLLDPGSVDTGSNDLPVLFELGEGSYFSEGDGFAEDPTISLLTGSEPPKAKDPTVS
Chain of ELF4 (Q99607 whole entry): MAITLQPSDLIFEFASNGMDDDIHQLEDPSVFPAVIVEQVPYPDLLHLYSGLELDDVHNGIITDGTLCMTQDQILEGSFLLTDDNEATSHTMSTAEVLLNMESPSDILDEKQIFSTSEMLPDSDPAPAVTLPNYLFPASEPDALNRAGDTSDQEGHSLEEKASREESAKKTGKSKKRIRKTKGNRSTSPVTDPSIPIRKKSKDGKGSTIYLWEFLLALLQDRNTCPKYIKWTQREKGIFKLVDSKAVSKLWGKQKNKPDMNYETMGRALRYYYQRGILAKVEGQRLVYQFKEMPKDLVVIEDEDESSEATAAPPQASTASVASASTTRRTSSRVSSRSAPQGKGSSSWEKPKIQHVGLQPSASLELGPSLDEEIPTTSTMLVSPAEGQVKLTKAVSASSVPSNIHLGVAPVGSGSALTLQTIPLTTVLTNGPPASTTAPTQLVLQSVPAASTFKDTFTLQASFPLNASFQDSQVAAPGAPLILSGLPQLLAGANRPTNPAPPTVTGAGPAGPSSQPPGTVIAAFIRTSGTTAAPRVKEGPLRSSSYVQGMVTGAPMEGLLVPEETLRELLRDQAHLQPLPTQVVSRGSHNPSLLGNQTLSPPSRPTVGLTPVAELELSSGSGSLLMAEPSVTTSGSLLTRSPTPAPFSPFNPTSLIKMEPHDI
Chain of ETV6 (P41212 whole entry): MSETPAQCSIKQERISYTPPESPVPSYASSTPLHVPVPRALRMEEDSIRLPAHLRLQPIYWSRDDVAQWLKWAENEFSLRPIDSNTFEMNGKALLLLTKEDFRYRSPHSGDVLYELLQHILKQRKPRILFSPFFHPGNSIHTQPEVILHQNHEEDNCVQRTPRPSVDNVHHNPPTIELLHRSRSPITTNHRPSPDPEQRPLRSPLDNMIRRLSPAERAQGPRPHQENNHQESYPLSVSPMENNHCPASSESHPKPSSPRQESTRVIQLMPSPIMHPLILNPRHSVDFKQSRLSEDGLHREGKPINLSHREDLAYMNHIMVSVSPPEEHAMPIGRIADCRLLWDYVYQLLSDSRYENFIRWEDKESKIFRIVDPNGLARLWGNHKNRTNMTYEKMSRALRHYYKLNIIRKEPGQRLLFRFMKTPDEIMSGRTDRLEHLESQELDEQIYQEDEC
Chain of ETV1 (P50549 whole entry): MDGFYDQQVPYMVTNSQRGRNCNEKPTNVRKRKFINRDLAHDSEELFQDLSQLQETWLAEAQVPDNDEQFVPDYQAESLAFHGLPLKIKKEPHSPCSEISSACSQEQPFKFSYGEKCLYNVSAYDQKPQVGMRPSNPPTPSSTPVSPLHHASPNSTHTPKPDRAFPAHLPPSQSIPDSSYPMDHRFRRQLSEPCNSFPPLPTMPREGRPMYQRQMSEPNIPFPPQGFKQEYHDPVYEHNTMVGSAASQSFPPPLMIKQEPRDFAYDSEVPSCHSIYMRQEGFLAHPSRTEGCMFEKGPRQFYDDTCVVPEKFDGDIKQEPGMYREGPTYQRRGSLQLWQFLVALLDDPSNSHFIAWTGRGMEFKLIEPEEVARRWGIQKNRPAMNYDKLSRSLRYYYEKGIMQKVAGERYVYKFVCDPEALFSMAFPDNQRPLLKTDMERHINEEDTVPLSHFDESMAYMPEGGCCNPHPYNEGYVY
Chain of ETV5 (P41161 whole entry): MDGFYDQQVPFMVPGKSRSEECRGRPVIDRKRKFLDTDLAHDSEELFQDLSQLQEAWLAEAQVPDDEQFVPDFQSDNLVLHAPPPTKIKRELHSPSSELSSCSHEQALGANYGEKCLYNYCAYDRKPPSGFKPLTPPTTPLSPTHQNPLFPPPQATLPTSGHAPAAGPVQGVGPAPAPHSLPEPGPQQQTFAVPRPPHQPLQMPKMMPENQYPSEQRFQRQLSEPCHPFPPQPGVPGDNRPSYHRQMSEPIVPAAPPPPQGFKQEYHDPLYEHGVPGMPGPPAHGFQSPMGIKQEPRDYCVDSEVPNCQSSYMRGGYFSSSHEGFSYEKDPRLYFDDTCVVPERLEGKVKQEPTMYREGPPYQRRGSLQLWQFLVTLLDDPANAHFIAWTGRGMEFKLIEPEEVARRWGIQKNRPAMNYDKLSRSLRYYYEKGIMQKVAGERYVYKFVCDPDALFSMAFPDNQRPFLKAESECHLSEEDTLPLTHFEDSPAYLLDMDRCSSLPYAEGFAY
Chain of CRX (O43186 whole entry): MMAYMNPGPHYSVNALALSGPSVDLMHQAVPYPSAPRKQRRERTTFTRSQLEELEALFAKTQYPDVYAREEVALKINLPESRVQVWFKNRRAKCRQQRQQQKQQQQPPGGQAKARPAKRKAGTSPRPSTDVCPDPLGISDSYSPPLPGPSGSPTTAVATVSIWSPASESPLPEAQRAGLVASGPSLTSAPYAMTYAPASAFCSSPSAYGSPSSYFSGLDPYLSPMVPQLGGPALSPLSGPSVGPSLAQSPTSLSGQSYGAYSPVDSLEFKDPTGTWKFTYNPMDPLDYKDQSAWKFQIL

With CCGCCT, the binding signal with FEV is 1.43 fold enrichment (6-mer frequency, TF over GST control); with ETV5, 1.6 fold enrichment (6-mer frequency, TF over GST control); with HSF1, 1.08 fold enrichment (6-mer frequency, TF over GST control); with SPIC, 1.61 fold enrichment (6-mer frequency, TF over GST control); in the assay with ELF4, 1.52 fold enrichment (6-mer frequency, TF over GST control); with ELK4, 1.45 fold enrichment (6-mer frequency, TF over GST control). The binding signal is 1.46 fold enrichment (6-mer frequency, TF over GST control) in the assay with ETV2; 1.35 fold enrichment (6-mer frequency, TF over GST control) with ELF3; 1.25 fold enrichment (6-mer frequency, TF over GST control) with CRX; 1.47 fold enrichment (6-mer frequency, TF over GST control) with ETV1; 1.35 fold enrichment (6-mer frequency, TF over GST control) in the assay with ERF; 1.49 fold enrichment (6-mer frequency, TF over GST control) in the assay with ETV3L. Besides, the binding signal in the assay with ETS2 is 1.41 fold enrichment (6-mer frequency, TF over GST control); with SPDEF, 1.75 fold enrichment (6-mer frequency, TF over GST control); with ETV7, 1.52 fold enrichment (6-mer frequency, TF over GST control); in the assay with ELF5, 1.84 fold enrichment (6-mer frequency, TF over GST control); with ETV3, 1.64 fold enrichment (6-mer frequency, TF over GST control); in the assay with ETV6, 1.64 fold enrichment (6-mer frequency, TF over GST control).
